tim23-1 inh: growth inhibitors of tim23-1 mutant yeast. S. cerevisiae tim23-1 growth, BacTiter-Glo luminescence, 24 h. inhibition, % at 20 µM. actives 1.3% (n = 330,000);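 active = growth inhibition of the mutant yeast at or above 50%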;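 note: temperature-sensitive mutant grown at 25 °C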
NALP1 yeast inh: inhibitors of NALP1 inflammasome in yeast. actives 0.61% (n = 280,000). inhibition, % at 10 µM. S. cerevisiae NALP1/ASC/caspase-1 growth, X-gal OD620, 72 h; in the data active = inhibition mostly above about 24%, no sharp cut-off; inactive = mostly below about 32%
NLRP3 yeast inh: blocks the NALP3 inflammasome reconstituted in yeast; actives 0.39% (n = 330,000); inhibition, % at 10 µM; AID 2825; Yeast reconstituted NLRP3/ASC/caspase-1, beta-gal luminescence, 24 h;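 active = inhibition of 50% or more; inactive = inhibition below 50%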
tim10-1 inh: growth inhibitors of tim10-1 mutant yeast; actives 2.2% (n = 330,000); inhibition, % at 20 µM; S. cerevisiae tim10-1 ts strain growth, BacTiter-Glo, 24 h; AID 463190;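 active = inhibition of at least 40%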;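 note: mutant grown at 25 °C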
TIM10 inh: TIM10 yeast growth inhibition | S. cerevisiae TIM10 strain growth, BacTiter-Glo luminescence, 24 h | inhibition, % at 10 µM | actives 1.4% (n = 330,000) | AID 463195;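 active = inhibition of 40% or more at the single tested concentration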;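 note: wild-type TIM10 isogenic control strain grown at permissive 25 °C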
PfHsp90 set2: growth inhibition of yeast expressing Plasmodium Hsp90. AID 504621. inhibition, % at 9.4 µM. S. cerevisiae expressing PfHsp90, BacTiter-Glo ATP, 48 h; yeast lacking PDR1 and PDR3 efflux regulators. actives 0.32% (n = 310,000);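 active = every replicate shows inhibition above about 80%, whatever the replicate mean, limit read from the data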
tim10-1 conf: confirmation of tim10-1 mutant yeast growth inhibitors; shares compounds with tim10-1 inh; S. cerevisiae tim10-1 ts strain growth, BacTiter-Glo, 24 h; inhibition, % at 20 µM; actives 56% (n = 7,400); AID 463213;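 active = inhibition of yeast growth at or above a set limit in either of two repeat tests at 20 µM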;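 note: tim10-1 mutant grown at permissive 25 °C to find synthetic lethal compounds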
Large screens that a line does not name were inactive (follow-up assays come after a bar, where shown). Sampled rows, rich in hits. Any-hit rate of the full collection: about 4.1%.

Cn1c(O)c(C(c2ccncc2)c2c(O)n(C)c(=S)n(C)c2=O)c(=O)n(C)c1=S	tim10-1 inh 42 (no result: PfHsp90 set2) | tim10-1 conf inactive
O=C1NC(=O)N(CCC2=CCCCC2)C(=O)/C1=C\c1cccs1	none
COc1cccc(Oc2coc3cc(OC(=O)N(C)C)ccc3c2=O)c1	none
C[C@]12CCC3C(CC[C@H]4C[C@@H](O)CC[C@]34C)C1C[C@@H](O)C2=O (stereo not given in full)	none (no result: NALP1 yeast inh, PfHsp90 set2)
CCCNC(=O)c1c(N)n(CC2CCCO2)c2nc3ccccc3nc12 (stereo not given)	tim10-1 inh 45 (no result: PfHsp90 set2) | tim10-1 conf inactive
O=C(NC1CCCCC1)N1C[C@H]2C[C@@H](C1)c1cccc(=O)n1C2	none
O=C1/C(=C\c2cc3c(cc2Br)OCO3)N2CCC1CC2	tim10-1 inh 53 | tim10-1 conf 38
CC(C)(C)C(=O)Cn1c(NCCCl)nc2ccccc21	none
N[C@@H](Cc1c[nH]c2ccccc12)c1nnc(SCc2ccccc2)o1	tim10-1 inh 43 | tim10-1 conf 47
Cc1ccc(/C=C2/Sc3ccc(C(=O)N4CCC5(CC4)OCCO5)cc3NC2=O)cc1	tim10-1 inh 47 | tim10-1 conf inactive
Clc1ccc(C[n+]2c(-c3ccccc3)cc(-c3ccccc3)cc2-c2ccccc2)cc1	tim10-1 inh 45 (no result: NALP1 yeast inh) | tim10-1 conf 38
CC(C)(C)c1cc([N+](=O)[O-])cc(C(C)(C)C)c1O	tim10-1 inh 49 (no result: PfHsp90 set2) | tim10-1 conf 44
Cc1cc(-c2ccccc2)cc(-c2ccccc2)[n+]1CCc1ccccc1	none (no result: NALP1 yeast inh)
Oc1c(Cl)c(Cl)c(Cl)c(Cl)c1Cl	tim10-1 inh 47 (no result: NALP1 yeast inh) | tim10-1 conf 31
CCCCCCC(=O)c1c(O)n(-c2ccc(OC)cc2)c(=O)[nH]c1=O (tested in a mixture with another compound)	none
CCC(C)N1C(=O)NC(=O)C2(Cc3c(ccc4ccccc34)N(C)C2)C1=O (stereo not given)	tim10-1 inh 45 | tim10-1 conf 31
CCCCn1c(N)c(C(=O)NCc2cccs2)c2nc3ccccc3nc21	tim10-1 inh 41 | tim10-1 conf inactive
O=C1CC(N2CC=C(c3ccc(F)cc3)CC2)C(=O)N1c1ccc(F)cc1 (stereo not given)	tim10-1 inh 43 | tim10-1 conf inactive
CC(C(=O)Nc1ccc(Br)cc1C(=O)c1ccccc1)N1CCOCC1 (stereo not given)	tim10-1 inh 41 | tim10-1 conf inactive
CCCCn1c(O)c(C(CC)=Nc2ccc(OCC)cc2)c(=O)[nH]c1=O	none
O=C1NC(=O)N(CCc2ccc(F)cc2)C(=O)/C1=C/c1cccs1	tim10-1 inh 52 (no result: PfHsp90 set2) | tim10-1 conf inactive
CCn1c(O)c(/C(C)=N/N2CCCCC2c2cccnc2)c(=O)[nH]c1=S (stereo not given)	tim10-1 inh 48 | tim10-1 conf inactive
Cc1c(C(c2ccc(Cl)cc2Cl)c2c(O)c3ccccc3oc2=O)c(=O)n(-c2ccccc2)n1C (stereo not given)	none
CN1C(=O)C(=Cc2ccccc2OCc2ccccc2Cl)C(=O)N(C)C1=O	none (no result: NALP1 yeast inh)
COc1cccc(C2CCN(CC(=O)Nc3cc(Cl)ccc3OC)CC2O)c1 (stereo not given)	tim10-1 inh 41 | tim10-1 conf inactive
Brc1ccc2[nH]cc(/C=N/N3CCCCC3)c2c1	tim10-1 inh 42 | tim10-1 conf inactive
N#Cc1cc2c(nc1SCC(=O)Nc1cc(Cl)ccc1Cl)C1CCN2CC1	tim10-1 inh 40 | tim10-1 conf inactive
Cc1cnc(-n2c(=S)[nH]c3ccccc3c2=O)s1	none (no result: NALP1 yeast inh)
CN(C)c1cc[n+](CC(O)C[n+]2ccc(N(C)C)cc2)cc1	none (no result: NALP1 yeast inh)
C=C(C=O)CC1CC(O)[C@]2(C)OC3CC4OC5C[C@]6(C)O[C@]7(C)CCC8OC9C[C@]%10(C)OC%11C(C)=CC(=O)OC%11CC%10OC9C[C@@H](C)C8OC7CC6O[C@]5(C)CC5OC5C4OC3CC2O1 (stereo not given in full)	tim10-1 inh 59 | tim10-1 conf 29
